High-throughput results: PubChem, National Center for Advancing Translational Sciences (NCATS)
The list is not random: actives were taken first. Their share in the collection is about 4.1%.
AMA1 RON2 block – qHTS for Inhibitors of AMA1-RON; Towards Development of Antimalarial Drug Lead: Primary Screen. Plasmodium falciparum AMA1 (3D7) - RON2 peptide interaction. AlphaScreen AMA1-biotinylated RON2 peptide binding. Potency, µM (doses to about 58.2 µM), hits mostly inhibitors. actives 0.2% (n = 360,000); note: nearly all actives have a fitted effect of over 45% in size
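AMA1 (3D7) with his tag at 25 nM final met compounds first, then biotinylated RON2 peptide at 25 nM; detection used donor plus acceptor beads, 10 µg/mL apiece, read by AlphaScreen after 30 min at room temperature.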
AmpC inh no detg – qHTS Inhibitors of AmpC Beta-Lactamase (assay without detergent). AmpC nitrocefin hydrolysis, absorbance 480 nm, 0.0001% Triton. Potency, µM (highest dose often 57.1 µM), hits mostly inhibitors. actives 0.52% (n = 330,000); note: nearly all actives have a fitted effect of over 20% in size
Target sequence (P00811 whole entry, looked up): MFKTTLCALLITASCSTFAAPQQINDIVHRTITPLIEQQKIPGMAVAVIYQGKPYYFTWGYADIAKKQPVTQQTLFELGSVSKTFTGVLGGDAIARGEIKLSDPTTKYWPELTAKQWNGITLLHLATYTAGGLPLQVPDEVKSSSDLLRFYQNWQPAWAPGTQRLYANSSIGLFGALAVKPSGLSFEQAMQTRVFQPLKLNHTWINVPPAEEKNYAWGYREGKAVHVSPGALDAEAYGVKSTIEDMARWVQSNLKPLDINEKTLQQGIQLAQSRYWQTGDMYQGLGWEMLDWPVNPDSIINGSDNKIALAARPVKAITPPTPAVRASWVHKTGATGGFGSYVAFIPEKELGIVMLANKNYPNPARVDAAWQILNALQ
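AmpC (5.3 nM in the dispensed reagent) in 20 mM phosphate pH 7.0 with 0.01% (detergent screen) or 0.0001% Triton X-100 was preincubated with compounds for 15 min at room temperature. Nitrocefin was then added from an 800 uM solution, and hydrolysis was followed at 480 nm.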
FMDV antiviral – High Throughput Screening for Foot and Mouth Disease Virus Antivirals. FMDV antiviral cell-based qHTS. Potency, µM (top dose mostly 57.9 µM), most hits filed as inhibitors. actives 1.2% (n = 410,000); calls by dose curve; tested in HEK293T cells; note: read-out not given here; nearly all actives have a fitted effect of over 45% in size
Sm TGR block – qHTS Assay for the Inhibitors of Schistosoma Mansoni Peroxiredoxins; Schistosoma mansoni thioredoxin glutathione reductase (TGR), Q962Y6; purified TGR, DTNB reduction, TNB absorbance 405 nm; Potency, µM (highest dose often 114 µM), most hits filed as inhibitors; actives 3% (n = 360,000); AID 485364, 2010; note: nearly all actives have a fitted effect of over 60% in size
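First, TGR (20 nM dispensed) and NADPH were mixed with compound. Second, a 15 min room-temperature incubation followed. Third, further NADPH and then DTNB were added to start the reaction. Finally, TNB absorbance was monitored kinetically.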
AmpC detergent – qHTS Inhibitors of AmpC Beta-Lactamase (assay with detergent); AmpC hydrolysis of nitrocefin, absorbance 480 nm, 0.01% Triton; Potency, µM (doses to about 114 µM), most hits filed as inhibitors; actives 0.041% (n = 370,000); note: nearly all actives have a fitted effect of over 25% in size
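AmpC (5.3 nM in the dispensed reagent) in 20 mM phosphate pH 7.0 with 0.01% (detergent screen) or 0.0001% Triton X-100 was preincubated with compounds for 15 min at room temperature. Nitrocefin was then added from an 800 uM solution, and hydrolysis was followed at 480 nm.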
Hits are given with their value; - = inactive; ? = inconclusive; . = no result shown; [ ] = dose if it differs, or a comment. Unless noted, calls come from the whole dose curve; as a rule, active = well fitted curve in the direction sought with a large enough effect; inconclusive = small, poorly fitted or top-dose-only effect, or another doubt; inactive = no such curve, though single readings can be large; an effect the other way counts as inactive or inconclusive.

SMILES	AMA1 RON2 block	AmpC inh no detg	FMDV antiviral	Sm TGR block	AmpC detergent
COc1ccc(CCNC(=O)c2cnn(-c3nccc(-c4cccs4)n3)c2C)cc1OC	.	.	-	.	.
Cc1cc(C(=O)COC(=O)c2cccc(NS(C)(=O)=O)c2)c(C)n1CC1CCCO1 (stereo not drawn)	-[11.6 µM]	-	11µM	.	.
Cc1ccc(C2=CC(c3ccc(C)cc3)n3ncnc3N2)cc1 (stereo not drawn)	-	.	-	.	.
CCCNC(=O)CSc1cn(CC(=O)N2CCCCCC2)c2ccccc12	.	.	-	-	-
CCOc1ccc(-n2c(SCc3ccccc3)nc3c([nH]c4ccccc43)c2=O)cc1	.	.	-	-	-
O=C1C=C2C(=CCOC2O)O1 (stereo not drawn)	.	.	14µM	.	.
COc1cccc(C2CC(=O)Nc3c2c(=O)nc2c(C)cccn32)c1OC (stereo not drawn)	.	.	-	-	-
CCNC(=O)c1c(NC(=O)c2cc(=O)c3ccc(C)c(C)c3o2)sc2c1CCCC2	.	.	-	-	-
CCc1noc(C)c1C(=O)N1CCOc2ccc(CN3CCCC(C(=O)c4cccnc4)C3)cc2C1 (stereo not drawn)	.	.	-	.	.
C=CCOc1ccc(C(c2c(C(=O)O)[nH]c3ccccc23)c2c(C(=O)O)[nH]c3ccccc23)cc1	-	22µM	-	-	-
CN1C(=O)C(CC(=O)Nc2ccc(Cl)cc2)N(Cc2ccco2)C1=S (stereo not drawn)	-	-	-	10µM	-
Cc1ccc(C(=O)OCC(=O)c2cc(C)n(CC3CCCO3)c2C)cc1 (stereo not drawn)	-	-	-	.	-
COc1ccccc1OCC#CCN1CCOCC1	-	-[2.29 µM]	-	11µM	-
Cc1cc(Cl)ccc1N(CC(=O)NCCSCc1ccco1)S(C)(=O)=O	-	-	-	17.8µM	-
N#C/C(=C\c1ccccc1)c1nc(-c2cc3c(ccc4ccccc43)oc2=O)cs1	.	.	-	-	-
Cc1ccc2nc(-c3ccc(Cl)c(NC(=O)COc4cccc(C)c4C)c3)oc2c1	.	.	-	-	-
Cc1ccc(S(=O)(=O)N(CC(=O)NCCSCc2ccco2)c2ccc(F)cc2)cc1	.	-	.	12.6µM	-
c1coc(-c2cnc3ccccc3n2)c1	-	.	-	.	.
Cc1cc(C)nc(/N=C(\N)Nc2ccc(OCCC(C)C)cc2)n1	-	-	8.9µM	-	-
CCc1ccc(N2C(=O)CC(N3CCN(c4ccccn4)CC3)C2=O)cc1 (stereo not drawn)	-	-	-	22µM	-
O=C(O)COCC(=O)N1CCCN(c2ccc(C(F)(F)F)cn2)CC1	-	-	-	40µM	-
CCCCCCCCCn1c2c(c(=N)c3c1CCC3)CCC2	-	-	5.62µM	?	?
O=C(NCC(c1ccco1)N1CCc2ccccc21)C(=O)Nc1ccccc1 (stereo not drawn)	-	10µM	-	-	?
COC(=O)c1cn[nH]c1NC(=S)Nc1ccccc1C	-	-	-	45µM	-
COc1ccc(C(=O)c2ccccc2)c2c(O)ccc(C(=O)c3ccccc3)c12	-	-	13µM	-	-
SMILES	AMA1 RON2 block	AmpC inh no detg	FMDV antiviral	Sm TGR block	AmpC detergent
Cc1cccc(N2C(=O)CSC23C(=O)N(CC(=O)NCCc2ccccc2)c2ccccc23)c1 (stereo not drawn)	.	.	-	-	?
Cc1ncc2c(c1CNC(=O)/C=C/c1cccs1)CCN(C(=O)C1CC(=O)OC13CCCCC3)C2 (stereo not drawn)	.	.	-	.	.
CS(=O)(=O)c1nc(S(=O)(=O)c2ccc(Cl)cc2)c(N2CCC(C(N)=O)CC2)s1	-	-	-	11µM	-
O=C(NCc1ccco1)c1ccc(S(=O)(=O)c2cccc(S(=O)(=O)N3CCOCC3)c2)cc1	-	-	-	50µM	-
CC(C)NC(=O)c1cn(C2CCC(NC(=O)C(C)(C)C)CC2)nn1 (stereo not drawn)	.	.	-	.	.
O=C1CC(c2ccccc2)Sc2nc3ccccc3n21 (stereo not drawn)	-	-	-	-	-
COCCn1c(SCCOc2ccccc2)nc2ccccc2c1=O	-	-	25µM	-	-
CCCC(CCC)C(=O)Nc1cc(-c2cn3cccnc3n2)ccc1OC	.	.	-	-	-
COc1ccc(NC(=O)CSc2nncc3ccccc23)cc1	-	-	-	-	-
O=C(CCCCCn1c(SCc2ccncc2)nc2ccccc2c1=O)NCc1ccco1	-	-	-	45µM	?
Cc1ccc(C)c(NC(=O)CN(C)C(=O)c2cccc(S(=O)(=O)N3CCN(Cc4ccccc4)CC3)c2)c1	-	-	14µM	-	-
CCN(CC)C(=O)c1ccc2c(c1)C1C=CCC1C(C(=O)O)N2 (stereo not drawn)	13µM	-	-	0.45µM	-
N#CC(C#N)=C/C(C#N)=C(/N)N1CCN(c2ccc(Cl)cc2)CC1	-	-	18µM	-	-
Cc1ccc(S(=O)(=O)c2cc3cc(C(=O)Nc4ccc(C)cc4C)ccc3oc2=O)cc1	.	.	?	-	-
Cc1ccc(C(=O)NCCc2nnc3n2CCN(Cc2ccc4ccccc4c2)CC3)c(C)c1	.	.	-	.	.
COc1ccc2[nH]c3c(N4CCC(O)(c5cccc(C(F)(F)F)c5)CC4)ncnc3c2c1	-	-	28µM	-	-
Cc1cc(CN2CCCC(N3CCc4ccccc4C3)C2)cc(C)c1O (stereo not drawn)	-	-	-	44.7µM	?
CCC1(C2CCN(C(=O)c3ccccc3C(C)=O)CC2)NC(=O)N(CCc2scnc2C)C1=O (stereo not drawn)	.	.	-	.	.
COc1ccc2[nH]cc(CCNc3ncncc3-c3cccnc3)c2c1	.	.	-	.	.
O=C(/C=C/c1ccc(F)cc1)Nc1nc2n(n1)C(c1ccc(Cl)cc1)C=C(c1ccccc1)N2 (stereo not drawn)	.	.	-	-	-
Cc1ccc2nc(SCC(=O)Nc3cccc(S(=O)(=O)N(C)C)c3)[nH]c2c1	-	-	-	-	-
CCC(C)Nc1c([N+](=O)[O-])cc(C)cc1[N+](=O)[O-] (stereo not drawn)	16µM	-	-	-	-
CCOC(=O)c1c(-c2ccc(OC)cc2)oc2ccc(OCc3ccc(Br)cc3)cc12	.	.	-	-	-
CCOC(=O)c1c(-c2ccc(C)cc2)csc1NC(=O)c1cc(=O)c2ccc(C)cc2o1	.	.	-	-	-
O=C(NCCc1ccccc1)c1ccc(=O)oc1	-	-	-	-	?
